High-throughput results (PubChem BioAssay)
Only some compounds are listed: those with a hit (about 2.3% of all), similar ones and a draw of the others.
Coupling enz – qHTS Assay for Inhibitors of Fructose-1,6-bisphosphate Aldolase from Giardia Lamblia: Coupling assay counterscreen. coupling enzyme system counterscreen, AmpLite Red fluorescence. activity change, negative = inhibition, % at 58.2 µM, hits read low. hit rate 0.67% among 290,000; in the data active = activity change below about -30%
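Counterscreen lacking aldolase: glyceraldehyde-3-phosphate coupling-enzyme reagent preincubated 10 min at RT with compound (at 57.5 uM final), then substrate/coupling system with AmpLite Red added; fluorescence read at 525/598 nm after 20 min RT.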
Tau fibril ThT – qHTS for Inhibitors of Tau Fibril Formation, Thioflavin T Binding; Potency, µM (series often up to 57.4 µM), for the others: at the top dose activity, negative = inhibition, hits mostly inhibitors; hit rate 2.1% among 270,000; Microtubule-associated protein tau (Homo sapiens), P10636; recombinant tau K18 P301L, heparin-induced fibrillization, ThT fluorescence; note: potency is the fitted concentration of half-maximal effect; nearly all actives have a fitted effect of over 55% in size
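In this qHTS, human K18 P301L tau is incubated with compound and heparin for 6 hr at 37 C, and Thioflavin T fluorescence then reports fibril load.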
Tau fluor counter – Counterscreen qHTS for Inhibitors of Tau Fibril Formation, Fluorescence Polarization | hit rate 0.93% among 280,000 | tau K18 P301L (four-repeat tau fragment) Alexa594 fluorescence, heparin fibrillization | Potency, µM (highest dose often 57.7 µM), without a hit: top-dose activity change, negative = decrease; note: potency is the fitted concentration of half-maximal effect; nearly all actives have a fitted effect of over 55% in size
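Human K18 P301L tau (15 uM unlabeled plus 0.24 uM Alexa 594-labeled, final) in 100 mM sodium acetate pH 7 was mixed with compound and 20 uM heparin and incubated 6 hr at 37 C.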
Tau fibril FP – qHTS for Inhibitors of Tau Fibril Formation, Fluorescence Polarization | Microtubule-associated protein tau (Homo sapiens), P10636 | Potency, µM (doses to about 57.7 µM), for the others: at the top dose activity, negative = inhibition, actives largely listed as inhibitors | K18 P301L tau heparin fibrillization, Alexa594 FP, 6 h | hit rate 0.39% among 280,000; note: potency is the fitted concentration of half-maximal effect; nearly all actives have a fitted effect of over 55% in size
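K18 P301L tau (15 uM unlabeled/0.24 uM Alexa 594-labeled, final) + compound + heparin 20 uM final; 100 mM NaOAc pH 7; 6 hr 37 C; ThT 30 uM final added, 1 hr RT; FP ex 555/em 632 nm.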
USP1 inh – Inhibitors of USP1/UAF1: Primary Screen; AID 743255, 2014; recombinant USP1/UAF1, Ub-Rhodamine cleavage fluorescence; Potency, µM (series often up to 57.1 µM), inactives show at the top dose activity change, negative = inhibition, most hits filed as inhibitors; hit rate 0.23% among 390,000; note: potency is the fitted concentration of half-maximal effect; nearly all actives have a fitted effect of over 60% in size
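High-throughput fluorogenic screen: 1nM USP1/UAF1 complex, Ub-Rho substrate 150nM final, 50mM HEPES pH 7.8 with 0.5mM EDTA, 0.1 mg/ml BSA, 1mM TCEP and 0.01% Tween-20.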
Starred values were filed as active, the others as inactive; u = inconclusive; x = no result given; [ ] = remark or other dose. Unless noted, calls come from the whole dose curve; as a rule, active = well fitted curve in the direction sought with a large enough effect; inconclusive = small, poorly fitted or top-dose-only effect, or another doubt; inactive = no such curve, though single readings can be large; an effect the other way counts as inactive or inconclusive. % is set by controls: 0 for no effect and ±100 for the full control effect.

SMILES	Coupling enz	Tau fibril ThT	Tau fluor counter	Tau fibril FP	USP1 inh
CNc1oc(-c2ccccc2F)nc1S(=O)(=O)c1ccc(C)cc1	x	x	x	x	1%
Cc1ccc(Sc2cc(NCCCO)c([N+](=O)[O-])c3nonc23)cc1	-23	x	-31%	-16%	-26%
O=C1Nc2ccc3sc4ccccc4c3c2C1=O	-6	4.5µM*	u	4%	-22%
COc1ccc(N2CCN(c3csc4ccc(Cl)cc4c3=O)CC2)cc1	x	6.3µM*	-22%	4%	-6%
Cc1ccc(-c2nnc(Nc3cccc(O)c3)c3ccccc23)cc1S(=O)(=O)N1CCCCC1	x	-13%	8.9µM*[quencher]	u	-12%
O=C(N/N=C1\C/C(=N\NC(=O)c2ccncc2)c2ccccc21)c1ccncc1	-34*	10µM*	u	u	u
CCOC(=O)c1ccccc1NC(=O)Cn1c(=O)n(CCC(=O)NCc2ccccc2OC)c(=O)c2ccccc21	x	5%	2%	0%	-19%
O=C(/C=C/c1c(Cl)cccc1Cl)n1cccn1	5	10µM*	-13%	u	-15%
COc1ccc(NCC(=O)Nc2ccc(C#N)cc2)cc1Cl	4	u	14µM*[quencher]	u	-12%
COCCn1c(SCC(=O)Nc2nnc(C)s2)nnc1-c1cc2ccccc2cc1O	-44*	-7%	-14%	-2%	-3%
CCn1c(SCc2ccccc2F)nc(=O)c2c(C(=O)OC)cc(C3CC3)nc21	x	u	-6%	-15%	-21%
CCOC(=O)C1=C(C)OC(=Cc2ccccc2)C1=O	x	x	x	x	-35%
COc1cc(OC)c(C2Nc3cccc4cccc(c34)N2)c(OC)c1	-4	x	x	x	-22%
CCCC(C(=O)Nc1ccc(S(=O)(=O)N2CCCC2)cc1)c1ccccc1 (configuration not stated)	x	x	x	x	-20%
O=C(c1ccco1)[C@@H]1[C@@H]2C(=O)N(c3ccccc3)C(=O)[C@@H]2C2c3ccccc3C=CN21 (some centres not stated)	-47*	25µM*	-29%	u	10µM*
Nc1ccc(-c2nc3ccc(N)cc3s2)cc1	-1	11µM*	u	1%	-19%
Cc1ccc(Nc2cc(C)nc(-c3ccccc3O)n2)cc1	-2	u	8.9µM*[quencher]	u	-28%
CCOc1cc(/C=C2\NC(=S)N(c3c(C)n(C)n(-c4ccccc4)c3=O)C2=O)ccc1O	6	-18%	0%	-2%	-9%
O=C(NC1=C(Nc2ccc(F)cc2)C(=O)c2ccccc2C1=O)c1ccc(Cl)cc1	-42*	u	-26%	1%	u
O=C(/C=C/c1ccccc1Cl)N1CCC(c2nc3ccccc3o2)CC1	x	-13%	0%	8%	-1%
COc1ccc2c(Cl)c(C(=O)N/N=C3\CCCC(=O)C3)sc2c1	0	u	-24%	0%	16µM*
CCN(CC)c1ccc(/C=C(\C#N)c2ccccn2)cc1	-12	u	u	14%	u
CN(Cc1ccccc1)C(=O)CSc1nc2ccsc2c(=O)n1-c1ccc(F)cc1	x	-1%	-4%	-7%	-14%
Cc1ccc(OCC(=O)NC2CC(C)(C)NC(C)(C)C2)cc1C	-1	2%	-1%	-8%	-8%
Clc1ccccc1C1CC(c2ccccc2)=Nc2ccccc2N1 (configuration not stated)	1	-18%	u	12%	50µM*
Nc1nc(-c2cccs2)c(NC(=O)c2ccccc2)s1	3	14µM*	u	u	-5%
O=C(Nc1ccc2c(c1)OCCO2)c1cc2sccc2n1Cc1ccc(F)cc1	-7	-15%	u	5%	-19%
COc1ccccc1Nc1nc(C)cs1	0	22µM*	u	u	-5%
O=C(NNC(=S)Nc1ccc(Br)cc1)c1ccc(N2CCOCC2)c([N+](=O)[O-])c1	2	13µM*	u	u	-5%
